Hits are enriched below; roughly 7.9% of the tested compounds scored in any of these assays.
HT1080NT lethal = kills 2HG-producing HT-1080-NT fibrosarcoma cells | Potency, µM (top dose mostly 46.1 µM), for inactives: at the highest dose activity, negative = less viability, most hits filed as cytotoxic | AID 686970 | actives 1.6% (n = 360,000) | HT-1080-NT fibrosarcoma viability, CellTiter-Glo ATP luminescence, 48 h;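 further: NT is the 2HG producing partner of a matched IDH1 knockdown line; 0% = DMSO-treated cells and -100% = media-only wells without cells; nearly all actives have a fitted effect of over 55% in size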
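Luminescent CellTiter-Glo readout after 48 hours of compound exposure at 37 degrees C defined viability of HT-1080-NT cells. Activity was normalized to DMSO wells and cell-free media wells; concentration-response curves were fitted and assigned curve classes.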
KB-3-1 tox = KB-3-1 parental cell cytotoxicity. Potency, µM (titrated, usually from 46.1 µM), usual class: cytotoxic. AID 1347075. KB-3-1 viability, CellTiter-Glo ATP luminescence, 72 h. actives 1.4% (n = 400,000); further: on the % scale 0 is the no-effect control and ±100 the full control effect; nearly all actives have a fitted effect of over 60% in size
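72 h, 37 °C compound treatment of KB-3-1 parental cells; CellTiter-Glo added, 10 min, luminescence read. Data corrected against DMSO-only plates and normalized before curve fitting.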
MCF10A rereplic = inducers of DNA re-replication in MCF 10A breast cells; MCF 10A DNA re-replication, Hoechst nuclear intensity, 48 h; Potency, µM (series often up to 46.1 µM), for inactives: top-dose activity, positive = re-replication, most hits filed as activators; actives 2.9% (n = 350,000); AID 624296; further: % of control where 0% means no effect; nearly all actives have a fitted effect of over 50% in size
SW480 rereplic = DNA re-replication induction in SW480 cells. SW480 DNA re-replication, Hoechst DNA content imaging, 48 h. Potency, µM (series often up to 46.1 µM), without a hit: at the top dose re-replication activation, hits mostly activators. actives 1.8% (n = 340,000). AID 624297; further: % of control where 0% means no effect; nearly all actives have a fitted effect of over 55% in size
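Image-based DNA-content assay: after two days of treatment, nuclei were labelled with the DNA dye Hoechst and imaged, and hits were compounds raising the count of nuclei showing high fluorescence intensity.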
HT1080 IDH1KD tx = toxicity to HT-1080 IDH1 knockdown cells (counter line); HT-1080 IDH1 knockdown viability, ATP luminescence, 48 h; Potency, µM (top dose mostly 46.1 µM), inactives show at the top dose activity, negative = toxicity, usual class: cytotoxic; actives 2% (n = 360,000); AID 686971;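 further: 0% = DMSO wells and -100% = cell-free medium wells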
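In this qHTS, HT-1080 cells depleted of IDH1 are exposed for 48 h at 37 °C to compound titrations. Toxicity is scored from CellTiter-Glo luminescence, with DMSO as full viability and medium alone as none.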
KB-V1 MDR tox = kills drug-selected multidrug resistant KB-V1 cells. KB-V1 MDR cells viability, CellTiter-Glo, 72 h. Potency, µM (top dose mostly 46.1 µM), usual class: cytotoxic. actives 3.4% (n = 400,000); further: on the % scale 0 is the no-effect control and ±100 the full control effect; nearly all actives have a fitted effect of over 60% in size
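Readout: CellTiter-Glo luminescence, 10 min after addition. Cells: KB-V1 MDR subline, 72 h at 37 degrees C with compound. Analysis: corrected, normalized data fitted to concentration-effect curves.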
The depositor's hits bear a star; i = inactive; ? = inconclusive; · = no result shown; [ ] = another dose, or the depositor's remark. The call rests on the fitted dose curve; in most records, active means well fitted curve in the direction sought with a large enough effect; inconclusive means small, poorly fitted or top-dose-only effect, or another doubt; inactive means no such curve, though single readings can be large; an effect the other way counts as inactive or inconclusive. Potency means the concentration at half of the fitted maximal effect.

SMILES	HT1080NT lethal	KB-3-1 tox	MCF10A rereplic	SW480 rereplic	HT1080 IDH1KD tx	KB-V1 MDR tox
CCOc1nc(NC(=O)NS(=O)(=O)Oc2cccc(F)c2)nc(-c2ccccc2)n1	·	i	·	·	·	i
CCC(C)Sc1ccc(-c2nc3ccccn3c2NCc2ccccc2)cc1OC (configuration not stated)	?	?	20.6µM*	-4.0%	?	?
Cc1ccc2cccc(O)c2n1	·	i	·	·	·	i
O=C(Cn1nc(-c2nn(CC(=O)c3ccccc3)c3[n+]2CCCCC3)[n+]2c1CCCCC2)c1ccccc1	-4.3%	i	7.0%	-32.6%	9.1%	?
COc1ccc(CCN2C(=O)c3ccccc3C2c2nnnn2-c2ccc3c(c2)OCCO3)cc1OC (configuration not stated)	1.7%	i	·	·	19.5%	?
Cc1csc(SCC(=O)Nc2sc3c(c2C#N)CCC3)n1	-2.8%	?	?	?	-23.7%	i
CC1(C)CC(=O)c2cc(C(=O)Nc3ccc(Cl)cc3)c(=O)[nH]c2C1	·	i	·	·	·	i
Cc1cc(C)c(S(=O)(=O)Nc2ccc3oc4c(c3c2)C(=O)CC(C)(C)C4)cc1C	·	i	·	·	·	i
CCC(C)NC(=O)COC(=O)c1cc([N+](=O)[O-])ccc1Sc1nc(C)cs1 (configuration not stated)	-5.3%	i	?	5.2%[9.22 µM]	-1.4%	i
CCc1noc(C)c1C(=O)Nc1nc(-c2ccc(OC)cc2OC)cs1	-16.6%	i	7.8%	-715.2%	-2.0%	i
CC(C)CCNC(=O)C1(C)CCN1Cc1ccc(-c2ccccn2)cc1 (configuration not stated)	-17.2%	i	·	·	-9.4%	i
Cc1ccc2c(=O)cc(CSCC(=O)Nc3nnc(C)s3)[nH]c2c1	·	?	·	·	·	i
C[N+](C)(C)c1ccc(/C=C/c2ccnc3ccccc23)cc1	·	18.4µM*	·	·	·	?
CN1/C(=C\C=[N+](C)c2ccccc2)C(C)(C)c2ccccc21	7.08µM*	3.26µM*	15.9%	-3.0%	?	i
CCOC(=O)[C@]12CCCC=C1N(Cc1cccc3ccccc13)C(=O)[C@H](CC(=O)NCc1cccc3ccccc13)C2	-10.4%	i	·	·	-28.1%	?
COc1cc(-c2nc(-c3ccccc3)c(-c3cccs3)[nH]2)cc(OC)c1O	-1.6%	?	?	-4.1%	-2.2%	20.6µM*
Nc1ccc(-c2cc3ccccc3oc2=O)cc1	5.7%	i	6.1%	0.1%	23.9%	i
Cc1ccc(C(=O)Nc2cccc3[nH]c(C(F)(F)F)nc23)cc1	?	16.4µM*	?	25.3%	-39.6%	18.4µM*
CCOc1ccc(OCC)c(NC(=O)CSc2nc3c(c(=O)n(C)c(=O)n3C)n2C(C)C)c1	-46.0%	?	30.0%	17.6%	4.1%[9.24 µM]	18.4µM*
COc1ccc(N2C(N)=NC(N)=NC23CCCC3)cc1	4.6%	i	16.2%	-2.2%	1.8%	i
Cc1cccc(N2CCN(C(=O)CCN3C(=S)NC(C)(C)CC3C)CC2)c1C (configuration not stated)	-25.6%	i	13.7%	-5.8%	-17.1%	4.11µM*
COc1cc(CNCCN2CCOCC2)ccc1OCc1ccc(Cl)cc1	?	?	?	?	?	i
Cc1ccc(C)c(N2CCN(CCCNC(=O)c3ccc4nc(N5CCC(C)CC5)sc4c3)CC2)c1	·	20.6µM*	·	·	·	?
CC1(C)N=C(N)N=C(N)N1c1ccc(OCC(=O)Nc2ccccc2)c(Cl)c1	0.731µM*	?	·	·	0.366µM*	?
CCN1C(=O)C(Cc2nc3ccccc3c(=O)n2-c2ccc(OC)cc2)c2cc(C)ccc21 (configuration not stated)	·	i	·	·	·	i
SMILES	HT1080NT lethal	KB-3-1 tox	MCF10A rereplic	SW480 rereplic	HT1080 IDH1KD tx	KB-V1 MDR tox
O=C(Nc1ccc(-c2csc(Nc3cccc(C(F)(F)F)c3)n2)cc1)c1ccccc1	-23.2%	?	18.4µM*	?	-12.5%	i
COc1ccc2nc(SCC(=O)NC3CCCc4ccccc43)[nH]c2c1 (configuration not stated)	-1.8%	?	-1.0%	-2.0%	-14.7%	18.4µM*
COc1cc2c(c(OC)c1OC)-c1ccc(NC(=O)c3ccccc3)c(=O)cc1[C@@H](NC(C)=O)CC2	0.1%	i	-39.8%	2.5%	0.0%	i
CNc1cc2c(cc1S(=O)(=O)Nc1ccc(C)c(C)c1)CCC(=O)N2	·	i	·	·	·	i
O=C1/C(=C\c2ccco2)CCC/C1=C\c1ccco1	8.7%	i	20.6µM*	?	-5.5%	i
O=C(CN1CCN(c2ccccc2Cl)CC1)NC1CCCc2ccccc21 (configuration not stated)	-0.3%	?	11.6%	?	-0.2%	9.2µM*
CCN(CC)CCCNc1nc2ccccc2c2nc(-c3ccncc3)nn12	?	18.4µM*	?	?	16.4µM*	?
Cc1ccc(CNn2cnnc2SCc2ccc(F)cc2)cc1	-27.2%	?	4.1%	5.8%	?	14.6µM*
Cc1ccc(N2C(N)=NC(N)=NC2(C)C)c(C)c1	?	i	5.7%	1.4%	20.6µM*	i
COc1ccc(OC)c(C2=NOC(C(=O)Nc3cccnc3)C2)c1 (configuration not stated)	16.0%	i	-8.4%	-1.7%	25.1%	23.1µM*
CCCNC(=O)CN1C(=O)c2cccnc2Sc2ccccc21	·	i	·	·	·	i
Cc1ccc(CN(CC(=O)N/N=C/c2ccccc2[N+](=O)[O-])S(=O)(=O)c2ccc(C)cc2)cc1	1.0%	i	4.7%	18.3%	1.7%	i
CCCn1c(=N)c(C(=O)NC2CCCC2)cc2c(=O)n3cc(C)ccc3nc21	·	i	·	·	·	?
CC1=CC(C)(C)Nc2ccc(OC(=O)CCN3C(=O)c4ccccc4C3=O)cc21	?	?	6.51µM*	9.2µM*	?	?
O=C(CN1C(=O)c2cccc3cccc1c23)Nc1ccccc1Br	·	i	·	·	·	i
c1ccc(-c2nnsc2-c2ncc[nH]2)cc1	11.0%	i	-6.4%	-1.8%	?	i
CCS(=O)(=O)c1c([N+](=O)[O-])ncn1C	?	i	11.6µM*	?	?	i
CC(C)(C)N(NC(=O)Nc1ccc(F)cc1)C(=O)c1ccccc1	1.8%	i	7.9%	-4.6%	-3.1%	i
COc1ccc(-c2cn(Cc3ccc4ccccc4c3)nn2)cc1	20.3%	i	-20.9%	-16.0%	-0.2%	i
